# Laboratory results: publication PMC7862700, “An all-to-all approach to the identification of sequence-specific readers for epigenetic DNA modifications on cytosine”
# Tests used:
# Experiment in all cases: DAPPL (digital affinity profiling via proximity ligation, sequencing); 10 mM Tris-HCl pH 7.5, 50 mM NaCl, 1 mM DTT, 4% glycerol, room temperature, 30 min; GST-TFs on glutathione beads, 16-mer random dsDNA library, 0.1% formaldehyde crosslink after washing; high values mean tight binding
# FLI1 = biological target: T1, FLI1 (Homo sapiens, UniProt Q01543 1-452); conditions: protein: recombinant; tags: N-terminal GST; dsDNA, one strand shown
# T1 sequence: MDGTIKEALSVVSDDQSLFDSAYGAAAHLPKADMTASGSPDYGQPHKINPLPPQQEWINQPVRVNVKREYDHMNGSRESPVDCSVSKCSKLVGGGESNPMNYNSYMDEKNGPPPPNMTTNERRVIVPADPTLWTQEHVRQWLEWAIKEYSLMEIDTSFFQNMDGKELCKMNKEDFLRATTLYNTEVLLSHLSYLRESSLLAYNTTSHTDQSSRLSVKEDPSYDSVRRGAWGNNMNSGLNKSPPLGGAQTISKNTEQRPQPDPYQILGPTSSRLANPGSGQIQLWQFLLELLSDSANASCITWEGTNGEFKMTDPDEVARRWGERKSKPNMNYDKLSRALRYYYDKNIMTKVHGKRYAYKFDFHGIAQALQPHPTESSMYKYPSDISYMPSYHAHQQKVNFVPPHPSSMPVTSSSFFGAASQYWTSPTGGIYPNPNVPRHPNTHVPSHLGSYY
# Summary of the method: (§1)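 Pools of DNA-barcoded human transcription factors, expressed in yeast as GST fusions on glutathione beads and combined with a tag-only sample, were incubated with 200 nmole of a 16-mer random double-stranded DNA library. Incubation took 30 min at room temperature in Tris/NaCl/DTT/glycerol buffer and was followed by washing, 0.1% formaldehyde crosslinking, proximity ligation (BsaI/T4 ligase, 1 h, 37 °C), PCR amplification and sequencing on an Illumina NextSeq500. Binding signal is the ratio of a hexamer's read frequency for a factor to its frequency for the tag-only sample.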
# ELK1 = biological target: T2, ELK1 (Homo sapiens, UniProt P19419 1-428); conditions: protein: recombinant; tags: N-terminal GST; dsDNA, one strand shown
# T2 sequence: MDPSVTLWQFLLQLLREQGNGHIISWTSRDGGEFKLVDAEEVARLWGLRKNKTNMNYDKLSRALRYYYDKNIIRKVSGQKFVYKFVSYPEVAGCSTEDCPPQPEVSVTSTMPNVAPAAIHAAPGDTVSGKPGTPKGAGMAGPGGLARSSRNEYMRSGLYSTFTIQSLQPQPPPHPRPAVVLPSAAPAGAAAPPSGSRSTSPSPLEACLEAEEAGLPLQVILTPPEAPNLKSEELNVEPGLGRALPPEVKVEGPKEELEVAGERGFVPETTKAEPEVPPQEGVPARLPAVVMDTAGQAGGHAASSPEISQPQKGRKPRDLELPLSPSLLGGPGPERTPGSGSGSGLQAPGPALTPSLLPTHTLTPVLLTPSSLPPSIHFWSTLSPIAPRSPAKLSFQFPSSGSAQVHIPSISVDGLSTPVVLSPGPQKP
# Summary of the method: as §1
# GABPA = biological target: T3, GABPA (Homo sapiens, UniProt Q06546 1-454); conditions: protein: recombinant; tags: N-terminal GST; dsDNA, one strand shown
# T3 sequence: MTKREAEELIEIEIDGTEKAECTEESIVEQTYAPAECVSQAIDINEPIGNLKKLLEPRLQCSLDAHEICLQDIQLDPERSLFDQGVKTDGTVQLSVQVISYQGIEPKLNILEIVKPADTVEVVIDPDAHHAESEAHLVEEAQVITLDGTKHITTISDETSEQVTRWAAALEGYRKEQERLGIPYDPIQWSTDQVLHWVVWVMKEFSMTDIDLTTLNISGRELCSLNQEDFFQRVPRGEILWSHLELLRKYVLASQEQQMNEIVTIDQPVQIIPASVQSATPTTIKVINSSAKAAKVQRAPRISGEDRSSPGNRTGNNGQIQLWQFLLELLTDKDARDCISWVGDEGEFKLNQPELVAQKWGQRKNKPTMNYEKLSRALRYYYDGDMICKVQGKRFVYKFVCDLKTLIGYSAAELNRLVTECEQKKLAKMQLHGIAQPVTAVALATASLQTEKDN
# Summary of the method: as §1
# ERG = biological target: T4, ERG (Homo sapiens, UniProt P11308 1-479); conditions: protein: recombinant; tags: N-terminal GST; dsDNA, one strand shown
# T4 sequence: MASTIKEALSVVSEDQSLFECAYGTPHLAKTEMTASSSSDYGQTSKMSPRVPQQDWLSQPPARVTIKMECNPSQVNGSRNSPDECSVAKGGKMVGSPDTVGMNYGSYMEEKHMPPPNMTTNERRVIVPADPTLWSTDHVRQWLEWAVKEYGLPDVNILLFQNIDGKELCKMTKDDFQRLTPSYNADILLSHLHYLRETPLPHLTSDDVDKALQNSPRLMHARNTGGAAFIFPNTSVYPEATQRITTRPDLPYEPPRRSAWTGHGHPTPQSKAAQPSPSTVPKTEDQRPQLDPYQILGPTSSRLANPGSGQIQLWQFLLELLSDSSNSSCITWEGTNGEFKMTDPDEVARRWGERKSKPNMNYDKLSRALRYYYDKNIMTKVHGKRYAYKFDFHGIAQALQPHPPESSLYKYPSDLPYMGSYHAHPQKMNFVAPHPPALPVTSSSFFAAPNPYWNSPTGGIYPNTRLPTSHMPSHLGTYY
# Summary of the method: as §1
# ELF1 = ELF1 (Homo sapiens, UniProt P32519 1-619); conditions: protein: recombinant; tags: N-terminal GST; dsDNA, one strand shown
# Summary of the method: as §1
# EHF = biological target: T5, EHF (Homo sapiens, UniProt Q9NZC4 1-300); conditions: protein: recombinant; tags: N-terminal GST; dsDNA, one strand shown
# T5 sequence: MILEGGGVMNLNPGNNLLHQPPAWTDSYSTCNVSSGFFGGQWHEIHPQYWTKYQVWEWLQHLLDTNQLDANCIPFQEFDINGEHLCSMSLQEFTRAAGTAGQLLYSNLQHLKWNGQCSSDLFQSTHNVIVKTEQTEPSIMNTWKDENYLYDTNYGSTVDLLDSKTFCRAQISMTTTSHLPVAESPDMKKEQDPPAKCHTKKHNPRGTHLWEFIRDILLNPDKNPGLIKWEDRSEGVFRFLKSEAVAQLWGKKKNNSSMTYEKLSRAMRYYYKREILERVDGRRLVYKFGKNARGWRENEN
# Summary of the method: as §1
# SPI1 = SPI1 (Homo sapiens, UniProt P17947 1-270); conditions: protein: recombinant; tags: N-terminal GST; dsDNA, one strand shown
# Summary of the method: as §1
# SPIB = SPIB (Homo sapiens, UniProt Q01892 1-262); conditions: protein: recombinant; tags: N-terminal GST; dsDNA, one strand shown
# Summary of the method: as §1
# ELK3 = biological target: T6, ELK3 (Homo sapiens, UniProt P41970 1-407); conditions: protein: recombinant; tags: N-terminal GST; dsDNA, one strand shown
# T6 sequence: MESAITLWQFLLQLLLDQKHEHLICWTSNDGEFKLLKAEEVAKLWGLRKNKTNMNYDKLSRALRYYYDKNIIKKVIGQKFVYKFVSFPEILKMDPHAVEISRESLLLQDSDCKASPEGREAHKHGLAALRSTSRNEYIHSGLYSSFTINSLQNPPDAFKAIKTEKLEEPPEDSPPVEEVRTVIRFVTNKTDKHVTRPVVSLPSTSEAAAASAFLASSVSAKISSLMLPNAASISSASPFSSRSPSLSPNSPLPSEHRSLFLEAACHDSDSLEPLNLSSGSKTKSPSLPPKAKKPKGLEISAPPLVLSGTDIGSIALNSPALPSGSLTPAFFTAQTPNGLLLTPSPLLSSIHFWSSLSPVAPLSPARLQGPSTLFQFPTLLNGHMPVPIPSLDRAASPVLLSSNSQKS
# Summary of the method: as §1
# FEV = biological target: T7, FEV (Homo sapiens, UniProt Q99581 1-238); conditions: protein: recombinant; tags: N-terminal GST; dsDNA, one strand shown
# T7 sequence: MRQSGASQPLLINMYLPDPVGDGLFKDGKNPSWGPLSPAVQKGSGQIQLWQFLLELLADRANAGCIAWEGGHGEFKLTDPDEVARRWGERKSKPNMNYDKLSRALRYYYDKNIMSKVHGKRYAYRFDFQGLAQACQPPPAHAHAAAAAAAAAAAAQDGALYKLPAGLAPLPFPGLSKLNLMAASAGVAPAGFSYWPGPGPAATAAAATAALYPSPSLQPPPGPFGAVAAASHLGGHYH
# Summary of the method: as §1
# ETV5 = ETV5 (Homo sapiens, UniProt P41161 1-510); conditions: protein: recombinant; tags: N-terminal GST; dsDNA, one strand shown
# Summary of the method: as §1
# HSF1 = HSF1 (Homo sapiens, UniProt Q00613 1-529); conditions: protein: recombinant; tags: N-terminal GST; chain copies: 3; dsDNA, one strand shown
# Summary of the method: as §1
# SPIC = biological target: T8, SPIC (Homo sapiens, UniProt Q8N5J4 1-248); conditions: protein: recombinant; tags: N-terminal GST; dsDNA, one strand shown
# T8 sequence: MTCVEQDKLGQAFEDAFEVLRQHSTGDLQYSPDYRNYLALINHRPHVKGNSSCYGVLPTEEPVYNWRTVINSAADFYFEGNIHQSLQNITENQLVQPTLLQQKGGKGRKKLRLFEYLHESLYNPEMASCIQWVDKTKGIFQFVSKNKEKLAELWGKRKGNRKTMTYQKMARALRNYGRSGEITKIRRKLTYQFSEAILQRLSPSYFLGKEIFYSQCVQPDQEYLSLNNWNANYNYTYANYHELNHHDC
# Summary of the method: as §1
# ELF4 = ELF4 (Homo sapiens, UniProt Q99607 1-663); conditions: protein: recombinant; tags: N-terminal GST; dsDNA, one strand shown
# Summary of the method: as §1
# ELK4 = biological target: T9, ELK4 (Homo sapiens, UniProt P28324-2 1-405); conditions: protein: recombinant; tags: N-terminal GST; dsDNA, one strand shown
# T9 sequence: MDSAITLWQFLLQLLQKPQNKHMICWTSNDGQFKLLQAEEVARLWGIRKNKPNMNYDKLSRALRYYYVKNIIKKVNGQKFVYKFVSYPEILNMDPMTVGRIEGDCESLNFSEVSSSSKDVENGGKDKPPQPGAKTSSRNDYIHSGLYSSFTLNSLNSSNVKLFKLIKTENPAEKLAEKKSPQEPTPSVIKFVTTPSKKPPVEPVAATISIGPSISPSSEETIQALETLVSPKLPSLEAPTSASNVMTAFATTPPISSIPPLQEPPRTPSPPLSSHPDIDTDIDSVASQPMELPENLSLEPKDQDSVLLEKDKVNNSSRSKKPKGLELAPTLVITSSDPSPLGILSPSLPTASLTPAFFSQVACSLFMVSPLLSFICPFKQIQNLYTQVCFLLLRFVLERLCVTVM
# Summary of the method: as §1
# ETV2 = biological target: T10, ETV2 (Homo sapiens, UniProt O00321 1-342); conditions: protein: recombinant; tags: N-terminal GST; dsDNA, one strand shown
# T10 sequence: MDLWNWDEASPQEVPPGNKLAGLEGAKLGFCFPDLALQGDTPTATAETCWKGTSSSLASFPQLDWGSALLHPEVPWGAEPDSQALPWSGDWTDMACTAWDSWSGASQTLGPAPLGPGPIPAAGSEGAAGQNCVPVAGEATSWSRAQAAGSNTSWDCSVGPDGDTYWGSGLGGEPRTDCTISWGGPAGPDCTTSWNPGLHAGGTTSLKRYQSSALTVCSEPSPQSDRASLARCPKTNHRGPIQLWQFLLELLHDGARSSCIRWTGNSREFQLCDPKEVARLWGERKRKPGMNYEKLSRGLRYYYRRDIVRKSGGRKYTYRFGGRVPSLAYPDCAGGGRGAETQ
# Summary of the method: as §1
# ELF3 = biological target: T11, ELF3 (Homo sapiens, UniProt P78545 1-371); conditions: protein: recombinant; tags: N-terminal GST; dsDNA, one strand shown
# T11 sequence: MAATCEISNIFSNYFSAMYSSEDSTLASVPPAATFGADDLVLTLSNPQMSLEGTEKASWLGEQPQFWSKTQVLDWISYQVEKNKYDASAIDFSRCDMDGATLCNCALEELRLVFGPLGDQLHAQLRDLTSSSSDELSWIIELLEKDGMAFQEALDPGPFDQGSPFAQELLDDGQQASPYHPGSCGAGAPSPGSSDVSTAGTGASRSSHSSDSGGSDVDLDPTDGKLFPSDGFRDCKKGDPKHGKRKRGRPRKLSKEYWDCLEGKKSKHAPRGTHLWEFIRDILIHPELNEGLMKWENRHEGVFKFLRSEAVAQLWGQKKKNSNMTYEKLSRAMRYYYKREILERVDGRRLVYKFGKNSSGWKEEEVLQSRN
# Summary of the method: as §1
# CRX = CRX (Homo sapiens, UniProt O43186 1-299); conditions: protein: recombinant; tags: N-terminal GST; dsDNA, one strand shown
# Summary of the method: as §1
# ETV1 = ETV1 (Homo sapiens, UniProt P50549 1-477); conditions: protein: recombinant; tags: N-terminal GST; dsDNA, one strand shown
# Summary of the method: as §1
# Chain of CRX (O43186 whole entry): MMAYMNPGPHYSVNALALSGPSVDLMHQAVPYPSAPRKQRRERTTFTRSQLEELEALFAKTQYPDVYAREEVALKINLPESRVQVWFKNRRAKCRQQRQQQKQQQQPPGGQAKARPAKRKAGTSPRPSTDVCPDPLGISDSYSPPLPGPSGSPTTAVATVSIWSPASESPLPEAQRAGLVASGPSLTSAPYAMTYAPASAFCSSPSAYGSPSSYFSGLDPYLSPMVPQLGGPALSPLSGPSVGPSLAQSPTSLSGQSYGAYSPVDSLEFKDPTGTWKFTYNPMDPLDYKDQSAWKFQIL
# Chain of HSF1 (Q00613 whole entry): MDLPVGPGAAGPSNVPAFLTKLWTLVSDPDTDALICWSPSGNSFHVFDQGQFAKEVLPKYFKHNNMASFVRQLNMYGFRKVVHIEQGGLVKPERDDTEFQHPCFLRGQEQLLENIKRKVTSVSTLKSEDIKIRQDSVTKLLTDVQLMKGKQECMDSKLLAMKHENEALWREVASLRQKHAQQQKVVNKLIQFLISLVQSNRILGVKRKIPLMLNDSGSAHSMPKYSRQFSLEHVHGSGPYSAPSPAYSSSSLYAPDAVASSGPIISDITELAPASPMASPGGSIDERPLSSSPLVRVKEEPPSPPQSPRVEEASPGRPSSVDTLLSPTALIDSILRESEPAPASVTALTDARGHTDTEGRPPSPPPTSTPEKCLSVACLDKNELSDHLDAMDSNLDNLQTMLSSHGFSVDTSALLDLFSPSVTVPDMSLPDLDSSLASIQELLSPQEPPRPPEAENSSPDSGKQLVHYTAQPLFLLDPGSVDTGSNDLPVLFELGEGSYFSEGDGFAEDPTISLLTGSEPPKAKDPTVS
# Chain of ETV1 (P50549 whole entry): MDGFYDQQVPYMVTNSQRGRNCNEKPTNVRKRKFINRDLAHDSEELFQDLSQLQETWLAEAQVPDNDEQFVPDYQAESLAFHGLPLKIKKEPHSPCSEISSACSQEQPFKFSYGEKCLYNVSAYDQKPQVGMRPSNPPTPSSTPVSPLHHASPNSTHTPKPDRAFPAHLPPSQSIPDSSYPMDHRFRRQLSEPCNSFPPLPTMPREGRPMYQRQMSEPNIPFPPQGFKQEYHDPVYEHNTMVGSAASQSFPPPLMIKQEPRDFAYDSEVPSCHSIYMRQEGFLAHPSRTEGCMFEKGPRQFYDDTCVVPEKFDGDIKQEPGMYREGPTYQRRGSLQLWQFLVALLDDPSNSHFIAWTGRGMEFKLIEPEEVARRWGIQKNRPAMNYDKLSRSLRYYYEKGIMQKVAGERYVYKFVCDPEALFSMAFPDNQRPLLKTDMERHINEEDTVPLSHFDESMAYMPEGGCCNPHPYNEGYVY
# Chain of ELF1 (P32519 whole entry): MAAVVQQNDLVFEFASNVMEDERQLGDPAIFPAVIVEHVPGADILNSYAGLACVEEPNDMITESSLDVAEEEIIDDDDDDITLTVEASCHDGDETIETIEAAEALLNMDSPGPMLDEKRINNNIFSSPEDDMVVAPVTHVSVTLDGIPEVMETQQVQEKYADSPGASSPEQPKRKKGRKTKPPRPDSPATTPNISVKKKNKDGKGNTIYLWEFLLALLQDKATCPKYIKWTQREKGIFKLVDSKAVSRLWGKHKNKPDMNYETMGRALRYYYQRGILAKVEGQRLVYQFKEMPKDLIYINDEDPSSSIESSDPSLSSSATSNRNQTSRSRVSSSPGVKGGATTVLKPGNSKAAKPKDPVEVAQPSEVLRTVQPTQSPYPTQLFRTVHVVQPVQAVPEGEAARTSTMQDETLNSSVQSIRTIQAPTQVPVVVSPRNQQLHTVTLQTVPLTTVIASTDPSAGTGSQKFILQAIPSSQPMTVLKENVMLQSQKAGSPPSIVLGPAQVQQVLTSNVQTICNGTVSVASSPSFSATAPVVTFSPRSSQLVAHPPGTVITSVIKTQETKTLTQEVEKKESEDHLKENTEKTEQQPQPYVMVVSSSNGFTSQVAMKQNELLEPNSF
# Chain of ELF4 (Q99607 whole entry): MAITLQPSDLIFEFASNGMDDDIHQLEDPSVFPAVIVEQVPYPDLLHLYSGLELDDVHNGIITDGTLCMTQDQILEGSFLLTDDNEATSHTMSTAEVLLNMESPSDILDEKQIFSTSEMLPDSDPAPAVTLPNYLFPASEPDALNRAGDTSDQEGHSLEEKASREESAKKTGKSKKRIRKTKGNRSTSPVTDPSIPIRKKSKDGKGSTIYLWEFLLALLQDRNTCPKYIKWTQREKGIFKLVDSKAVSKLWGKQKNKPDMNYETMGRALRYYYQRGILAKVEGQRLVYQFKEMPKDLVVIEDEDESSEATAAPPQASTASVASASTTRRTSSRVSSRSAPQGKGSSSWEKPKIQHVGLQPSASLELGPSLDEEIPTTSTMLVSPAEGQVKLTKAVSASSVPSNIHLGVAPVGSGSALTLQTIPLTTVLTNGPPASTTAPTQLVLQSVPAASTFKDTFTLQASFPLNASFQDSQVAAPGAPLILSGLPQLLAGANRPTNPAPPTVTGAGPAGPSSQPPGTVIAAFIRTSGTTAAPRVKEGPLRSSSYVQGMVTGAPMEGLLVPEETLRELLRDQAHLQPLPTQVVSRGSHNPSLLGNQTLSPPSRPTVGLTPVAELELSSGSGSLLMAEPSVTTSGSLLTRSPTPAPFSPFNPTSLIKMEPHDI
# Chain of ETV5 (P41161 whole entry): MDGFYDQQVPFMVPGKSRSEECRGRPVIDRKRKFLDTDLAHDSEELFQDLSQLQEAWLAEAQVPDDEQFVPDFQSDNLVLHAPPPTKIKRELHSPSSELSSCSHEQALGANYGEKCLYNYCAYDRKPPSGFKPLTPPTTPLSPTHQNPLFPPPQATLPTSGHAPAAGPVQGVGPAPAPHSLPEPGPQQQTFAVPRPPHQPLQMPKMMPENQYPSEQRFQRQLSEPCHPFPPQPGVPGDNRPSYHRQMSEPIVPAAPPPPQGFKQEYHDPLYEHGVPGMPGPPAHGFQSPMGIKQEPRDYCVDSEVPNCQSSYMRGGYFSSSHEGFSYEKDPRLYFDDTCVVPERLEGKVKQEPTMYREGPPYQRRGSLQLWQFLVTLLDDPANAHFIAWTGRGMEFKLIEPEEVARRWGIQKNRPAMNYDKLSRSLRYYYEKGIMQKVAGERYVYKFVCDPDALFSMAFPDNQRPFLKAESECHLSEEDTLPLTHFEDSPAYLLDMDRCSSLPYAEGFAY
# Chain of SPIB (Q01892 whole entry): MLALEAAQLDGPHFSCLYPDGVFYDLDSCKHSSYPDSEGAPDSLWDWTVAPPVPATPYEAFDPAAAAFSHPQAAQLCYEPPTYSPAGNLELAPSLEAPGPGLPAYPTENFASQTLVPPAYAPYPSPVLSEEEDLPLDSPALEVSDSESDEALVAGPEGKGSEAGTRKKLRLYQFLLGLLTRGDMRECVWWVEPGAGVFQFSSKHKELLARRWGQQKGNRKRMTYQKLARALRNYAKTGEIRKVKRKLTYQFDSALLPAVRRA
sequence,measurement,setting,value
CTCACG,binding signal,FLI1,"1.36 fold enrichment (6-mer frequency, TF over GST control)"
same,binding signal,ELK1,"1.33 fold enrichment (6-mer frequency, TF over GST control)"
same,binding signal,GABPA,"1.33 fold enrichment (6-mer frequency, TF over GST control)"
same,binding signal,ERG,"1.33 fold enrichment (6-mer frequency, TF over GST control)"
same,binding signal,ELF1,"1.25 fold enrichment (6-mer frequency, TF over GST control)"
same,binding signal,EHF,"1.31 fold enrichment (6-mer frequency, TF over GST control)"
same,binding signal,SPI1,"1.22 fold enrichment (6-mer frequency, TF over GST control)"
same,binding signal,SPIB,"1.32 fold enrichment (6-mer frequency, TF over GST control)"
same,binding signal,ELK3,"1.41 fold enrichment (6-mer frequency, TF over GST control)"
same,binding signal,FEV,"1.32 fold enrichment (6-mer frequency, TF over GST control)"
same,binding signal,ETV5,"1.4 fold enrichment (6-mer frequency, TF over GST control)"
same,binding signal,HSF1,"1.14 fold enrichment (6-mer frequency, TF over GST control)"
same,binding signal,SPIC,"1.31 fold enrichment (6-mer frequency, TF over GST control)"
same,binding signal,ELF4,"1.33 fold enrichment (6-mer frequency, TF over GST control)"
same,binding signal,ELK4,"1.35 fold enrichment (6-mer frequency, TF over GST control)"
same,binding signal,ETV2,"1.35 fold enrichment (6-mer frequency, TF over GST control)"
same,binding signal,ELF3,"1.26 fold enrichment (6-mer frequency, TF over GST control)"
same,binding signal,CRX,"1.08 fold enrichment (6-mer frequency, TF over GST control)"
same,binding signal,ETV1,"1.22 fold enrichment (6-mer frequency, TF over GST control)"
